For one assay, the system named is Klebsiella pneumoniae. Conditions: Concentration 32 ug.mL-1, ASSAY_TEST Inhibition of Bacterial Growth, detection method Absorption (OD600), MEDIA CAMHB, plate type 384well, NBS, CORNING #3640, time 18 hr.
The next assay deals with Cryptococcus neoformans. Conditions: Concentration 32 ug.mL-1, ASSAY_TEST Inhibition of Fungal Growth, detection method Resazurin, Absorption (OD600-OD570), plate type 384well, NBS, CORNING #3640. A general note: Alamar Blue is a resazurin reagent that responds to reducing activity.
Another assay relates to Candida albicans. Conditions: 32 ug/mL.

Each structure is given as a SMILES string. Where “and” joins values, the source holds several entries; their conditions need not be identical. Equal values may be shown once. Results with a measured potency or affinity are listed apart.

As usually defined, the Inhibition is the drop in the measured response relative to a control, in per cent. In the case of `CC(C)(C)OC(=O)N1C(O)C(Cc2ccccc2)CN1S(=O)(=O)c1ccc([N+](=O)[O-])cc1` (stereo unspecified), the Inhibition in the assay on Klebsiella pneumoniae (32 ug/mL) was 9.89% and 6.63% and 13.09%; in the assay with Cryptococcus neoformans (32 ug/mL) it was -4.16% and -1.5% and -1.29%.

For the compound `CC(C)(C)OC(=O)N1C(=O)C(Cc2ccccc2)CN1S(=O)(=O)c1ccc([N+](=O)[O-])cc1` (stereo unspecified), the Inhibition in the assay on Klebsiella pneumoniae (32 ug/mL) is 6.28% and 7.63% and -5.45%; in the assay with Cryptococcus neoformans (32 ug/mL), -5.52% and -6.93% and -6.97%.

Take `CC1CN(C(=O)OCc2ccccc2)OC1O` (stereo unspecified): the Inhibition in the assay on Klebsiella pneumoniae is 4.15%; in the assay with Candida albicans, 2.95%; in the assay on Cryptococcus neoformans it was -0.06%.

With `CCCCCCCC1CN(S(=O)(=O)c2ccc(C)cc2)N(S(=O)(=O)c2ccc(C)cc2)C1O` (stereo unspecified), the Inhibition is 2.03% in the assay on Klebsiella pneumoniae, 8.32% in the assay with Candida albicans and -3.29% in the assay on Cryptococcus neoformans.

For `CCCCCCCC1CN(S(=O)(=O)c2ccc(C)cc2)N(C(=O)OC(C)(C)C)C1=O` (stereo unspecified), the Inhibition with Klebsiella pneumoniae was 0.4%; in the assay with Candida albicans, 1.48%; in the assay on Cryptococcus neoformans, -13.28%.

For the compound `Cc1ccc(S(=O)(=O)N2CC(C)C(=O)N2S(=O)(=O)c2ccc(C)cc2)cc1` (stereo unspecified), the Inhibition with Klebsiella pneumoniae (32 ug/mL) is 2.85% and 1.74%; with Candida albicans, 7.75% and 4.44%; in the assay with Cryptococcus neoformans (32 ug/mL), -9.56% and 1.92%.

`CC1CN(C(=O)OCc2ccccc2)OC1=O` (stereo unspecified): the Inhibition in the assay with Klebsiella pneumoniae (32 ug/mL) was 1.37% and 8.3% and 6.85%.

With `CC1CN(S(=O)(=O)c2ccc([N+](=O)[O-])cc2)N(C(=O)OC(C)(C)C)C1O` (stereo unspecified), the Inhibition was -4.4% with Klebsiella pneumoniae, 0.59% in the assay on Candida albicans and -8.44% in the assay on Cryptococcus neoformans.

As to `CCCCCCCC1CN(S(=O)(=O)c2ccc(C)cc2)N(C(=O)OC(C)(C)C)C1O` (stereo unspecified), the results for the Inhibition with Klebsiella pneumoniae, with Candida albicans and in the assay on Cryptococcus neoformans were -2.15%, 2.88% and -7.05%, respectively.

Turning to `O=C(OCc1ccccc1)N1OC(O)C2CCCCC21` (stereo unspecified), the Inhibition in the assay on Klebsiella pneumoniae is 8.05%; in the assay on Candida albicans, 6.56%; with Cryptococcus neoformans, -9.13%.

The record behind these values is ChEMBL document CHEMBL4513145, “CO-ADD screening of Biotechnology Research Centre (C.R.B.t) (Algeria) compounds”.
